# According to PubChem BioAssay:
# “And” between values parts separate entries of the source, which are not always exact repeats. Identical values can stand only once. Results filed as inconclusive are left out. The source made the active and inactive calls.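 Rule for the calls, unless noted: active = normalized viability below 100% at a tested concentration; inactive = the rest.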
# Assays:
# [1] = viability loss in pontine glioma line – cell-based, SU-DIPG-XVII, MIPE5.0, CellTiter-Glo, qHTS, dose response (AID 1347060; cut-off not given, nearly all actives have AC50 up to about 26 µM); details: CellTiter-Glo ATP luminescence
# [2] = viability loss in pontine glioma line – cell-based, SU-DIPG-XIII, MIPE5.0, CellTiter-Glo, qHTS, dose response (AID 1347064; cut-off not given, nearly all actives have AC50 up to about 23 µM); details: CellTiter-Glo ATP luminescence
# [3] = viability loss in pontine glioma line – cell-based, SU-DIPG-XXV, MIPE5.0, CellTiter-Glo, qHTS, dose response (AID 1347065; cut-off not given, nearly all actives have AC50 up to about 26 µM;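 note: cells exposed to compound for 48 hours before ATP readout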); details: CellTiter-Glo ATP luminescence
# [4] = growth inhibition of DIPG cells – cell-based, MIPE4.0 library, CellTiter-Glo luminescence, qHTS (AID 1347066; cut-off not given, nearly all actives have AC50 up to about 30 µM;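 note: cells exposed to compound for 48 hours before readout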); details: SU-DIPG-VI viability, CellTiter-Glo ATP luminescence
# [5] = JHH-DIPG-1 glioma cell viability, MIPE5.0 library, CellTiter-Glo luminescence, qHTS (AID 1347067; cut-off not given, nearly all actives have AC50 up to about 26 µM;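 note: cells exposed to compound for 48 hours before readout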); details: JHH-DIPG-1 glioma viability, CellTiter-Glo ATP luminescence
# [6] = growth inhibition of DIPG cells – cell-based, MIPE5.0 library, qHTS (AID 1347068; cut-off not given, nearly all actives have IC50 up to about 30 µM); details: SU-DIPG-XXV viability
# [7] = viability loss with induced miR-34 in A549 – imaging, A549 dox-inducible miR-34, nuclei and caspase counts, primary screen (AID 1347080;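 active = compounds whose cell count with miR-34 switched on is under 0.7 times the count with it off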); details: A549 miR-34 inducible, Hoechst nuclei count, 48 h
# [8] = compounds altering HSF1 focus formation in cells – imaging, Selleck Cancer Library (AID 1347162; in the data active = plate-normalised HSF1 focus index below about 0.46); details: human cells, HSF1 nuclear foci imaging, at 10 µM; SSMD: measured here: HSF1 foci SSMD mean; cell count: measured here: cell number; plate-normalised HSF1 focus index: stronger effect = lower value
# [9] = MELAS cybrid and Rieske KO viability enhancers – cell-based, MELAS cybrids, Rieske KO mouse fibroblasts, CellTiter-Glo, primary screen (AID 1508586;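 active = mean z-score across replicates of 1.96 or higher in either the MELAS or the Rieske mutant cell line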;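 note: z relative to plate mean and SD of compound and empty wells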); details: low glucose
# [10] = drug combination growth inhibition, ovarian cancer – cell-based, oncology-focused library, rucaparib conditional, profiling panel (AID 1508598); details: patient-derived ovarian cancer cells, CellTiter-Glo viability, 144 h, stronger effect = lower value
# [11] = growth inhibition, single agent or in combination, cell-based, chromothripsis tumors, cisplatin or BGB combos (AID 1671449; in the data active = inhibition above about 80%;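 note: cells exposed for 96 hours; 0% = vehicle DMSO and 100% = killing by high DMSO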); details: LFS_MB_P medulloblastoma cells
# [12] = growth inhibition, single agent and combos, cell-based, chromothripsis tumors, cisplatin or BGB combos (AID 1671450; in the data active = inhibition above about 80%;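 note: cells exposed to compound for four days; 0% = vehicle DMSO and 100% = cell killing by high DMSO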); details: HDN33 neuroblastoma cells, stronger effect = higher value
compound,measurement,setting,value
NC(=O)c1ccc(I)c([N+](=O)[O-])c1,outcome,[1],inactive
same,outcome,[2],inactive
same,outcome,[3],inactive
same,outcome,[4],inactive
same,outcome,[5],inactive
same,outcome,[6],inactive
same,fold change,"[7]; stronger effect = lower value, cell number ratio, induced over uninduced",0.861 (inactive)
same,fold change,[7]; measured here: relative caspase fold change +Dox/-Dox,0.928
same,cell count,"[7]; measured here: total cells with miR-34 induction, stronger effect = lower value",7270
same,cell count,[7]; measured here: total cells without miR-34 induction,8450
same,SSMD,[8],1.45
same,cell count,[8],6730
same,plate-normalised HSF1 focus index,[8],1.07 (inactive)
same,z-score,"[9]; MELAS cybrid survival, CellTiter-Glo 48 h, stronger effect = higher value",-0.444 (inactive)
same,z-score,"[9]; Rieske KO mouse fibroblast survival, CellTiter-Glo 72 h",0.628
same,viability,"[10]; at 0.000305 µM, OCI-C5x cells, with rucaparib 10 µM, 100% = cells with rucaparib alone",109% (inactive)
same,viability,"[10]; at 0.000305 µM, OCI-C5x cells, without rucaparib",119% (inactive)
same,viability,"[10]; at 0.000305 µM, OCI-P5x cells, with rucaparib 20 µM, 100% = cells with rucaparib alone",98.3% (active)
same,viability,"[10]; at 0.000305 µM, OCI-P5x cells, without rucaparib",94.7% (active)
same,viability,"[10]; at 0.00122 µM, OCI-C5x cells, with rucaparib 10 µM, 100% = cells with rucaparib alone",110% (inactive)
same,viability,"[10]; at 0.00122 µM, OCI-C5x cells, without rucaparib",116% (inactive)
same,viability,"[10]; at 0.00122 µM, OCI-P5x cells, with rucaparib 20 µM, 100% = cells with rucaparib alone",102% (inactive)
same,viability,"[10]; at 0.00122 µM, OCI-P5x cells, without rucaparib",97.6% (active)
same,viability,"[10]; at 0.00488 µM, OCI-C5x cells, with rucaparib 10 µM, 100% = cells with rucaparib alone",113% (inactive)
same,viability,"[10]; at 0.00488 µM, OCI-C5x cells, without rucaparib",127% (inactive)
same,viability,"[10]; at 0.00488 µM, OCI-P5x cells, with rucaparib 20 µM, 100% = cells with rucaparib alone",101% (inactive)
same,viability,"[10]; at 0.00488 µM, OCI-P5x cells, without rucaparib",102% (inactive)
same,viability,"[10]; at 0.0195 µM, OCI-C5x cells, with rucaparib 10 µM, 100% = cells with rucaparib alone",127% (inactive)
same,viability,"[10]; at 0.0195 µM, OCI-C5x cells, without rucaparib",126% (inactive)
same,viability,"[10]; at 0.0195 µM, OCI-P5x cells, with rucaparib 20 µM, 100% = cells with rucaparib alone",103% (inactive)
same,viability,"[10]; at 0.0195 µM, OCI-P5x cells, without rucaparib",95.1% (active)
same,viability,"[10]; at 0.0781 µM, OCI-C5x cells, with rucaparib 10 µM, 100% = cells with rucaparib alone",119% (inactive)
same,viability,"[10]; at 0.0781 µM, OCI-C5x cells, without rucaparib",117% (inactive)
same,viability,"[10]; at 0.0781 µM, OCI-P5x cells, with rucaparib 20 µM, 100% = cells with rucaparib alone",97.2% (active)
same,viability,"[10]; at 0.0781 µM, OCI-P5x cells, without rucaparib",102% (inactive)
same,viability,"[10]; at 0.313 µM, OCI-C5x cells, with rucaparib 10 µM, 100% = cells with rucaparib alone",115% (inactive)
same,viability,"[10]; at 0.313 µM, OCI-C5x cells, without rucaparib",117% (inactive)
same,viability,"[10]; at 0.313 µM, OCI-P5x cells, with rucaparib 20 µM, 100% = cells with rucaparib alone",101% (inactive)
same,viability,"[10]; at 0.313 µM, OCI-P5x cells, without rucaparib",88.7% (active)
same,viability,"[10]; at 1.25 µM, OCI-C5x cells, with rucaparib 10 µM, 100% = cells with rucaparib alone",114% (inactive)
same,viability,"[10]; at 1.25 µM, OCI-C5x cells, without rucaparib",122% (inactive)
same,viability,"[10]; at 1.25 µM, OCI-P5x cells, with rucaparib 20 µM, 100% = cells with rucaparib alone",94.9% (active)
same,viability,"[10]; at 1.25 µM, OCI-P5x cells, without rucaparib",94.9% (active)
same,viability,"[10]; at 5 µM, OCI-C5x cells, with rucaparib 10 µM, 100% = cells with rucaparib alone",102% (inactive)
same,viability,"[10]; at 5 µM, OCI-C5x cells, without rucaparib",122% (inactive)
same,viability,"[10]; at 5 µM, OCI-P5x cells, with rucaparib 20 µM, 100% = cells with rucaparib alone",110% (inactive)
same,viability,"[10]; at 5 µM, OCI-P5x cells, without rucaparib",91.7% (active)
same,inhibition,"[11]; at 0.5 µM, stronger effect = higher value",-30.4% (inactive) and -3.77% (inactive)
same,inhibition,"[11]; measured here: combination with BGB IC20, at 0.005 µM",11.8% and -4.71%
same,inhibition,"[11]; measured here: combination with BGB IC40, at 0.005 µM",-7.86% and -37.5%
same,inhibition,"[11]; measured here: combination with BGB IC40, at 0.05 µM",5% and -21.1%
same,inhibition,"[11]; measured here: combination with cisplatin, at 0.5 µM, stronger effect = higher value",-54.2% and -27.9%
same,inhibition,"[11]; measured here: combination with cisplatin, at 5 µM, stronger effect = higher value",-10.7% and -15.7%
same,inhibition,"[12]; BGB combo, at 5 µM",13.3% and -25.3%
same,inhibition,[12]; at 0.5 µM,0.82% (inactive) and -18.3% (inactive)
same,inhibition,"[12]; cisplatin combo, at 5 µM",6.61% and -13.4%
same,inhibition,"[12]; measured here: with BGB IC20 combination, at 0.5 µM",-4.77% and -10.4%
